Assay results reported in PubChem BioAssay (NCATS).
Inconclusive results are not listed. Calls of active or inactive are those of the source. Unless noted, calls follow the shape of the dose curve; as a rule, active = well fitted curve in the direction sought with a large enough effect; inconclusive = small, poorly fitted or top-dose-only effect, or another doubt; inactive = no such curve, though single readings can be large; an effect the other way counts as inactive or inconclusive.

Assays:
[1] = Quantitative High-Throughput drug screen in 47 multiple myeloma cell lines against the NCATS MIPE library collection: L363_DSMZ cell viability assay (AID 1918984); also: nearly all actives have a fitted effect of over 40% in size; also: potency is read from the fitted curve at half-maximal effect
Summary of the method: (§1)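 MIPE 4.0 approved/investigational drugs; 500 cells/well; 48 h 37 °C humidified 5% CO2; CTG luminescence readout; DMSO = 100%, media = 0% viability.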

[2] = Quantitative High-Throughput drug screen in 47 multiple myeloma cell lines against the NCATS MIPE library collection: KMS34_JCRB cell viability assay (AID 1918985); also: nearly all actives have a fitted effect of over 40% in size; also: potency is read from the fitted curve at half-maximal effect
Summary of the method: as §1

[3] = Quantitative High-Throughput drug screen in 47 multiple myeloma cell lines against the NCATS MIPE library collection: OCIMY5_PLB cell viability assay (AID 1918988); also: nearly all actives have a fitted effect of over 65% in size; also: potency is read from the fitted curve at half-maximal effect
Summary of the method: as §1

[4] = Quantitative High-Throughput drug screen in 47 multiple myeloma cell lines against the NCATS MIPE library collection: OPM1_PLB cell viability assay (AID 1918989); also: nearly all actives have a fitted effect of over 40% in size; also: potency is read from the fitted curve at half-maximal effect
Summary of the method: as §1

[5] = Quantitative High-Throughput drug screen in 47 multiple myeloma cell lines against the NCATS MIPE library collection: XG1_PLB cell viability assay (AID 1919866); also: nearly all actives have a fitted effect of over 35% in size; also: potency is read from the fitted curve at half-maximal effect
Summary of the method: as §1

[6] = Quantitative High-Throughput drug screen in 47 multiple myeloma cell lines against the NCATS MIPE library collection: PE2_PLB cell viability assay (AID 1919869); also: nearly all actives have a fitted effect of over 35% in size; also: potency is read from the fitted curve at half-maximal effect
Summary of the method: as §1

[7] = Quantitative High-Throughput drug screen in 47 multiple myeloma cell lines against the NCATS MIPE library collection: RPMI8226_ATCC cell viability assay (AID 1919871); also: nearly all actives have a fitted effect of over 30% in size; also: potency is read from the fitted curve at half-maximal effect
Summary of the method: as §1

[8] = Quantitative High-Throughput drug screen in 47 multiple myeloma cell lines against the NCATS MIPE library collection: KMS11_JCRBsus cell viability assay (AID 1919873); also: nearly all actives have a fitted effect of over 50% in size; also: potency is read from the fitted curve at half-maximal effect
Summary of the method: as §1

[9] = Quantitative High-Throughput drug screen in 47 multiple myeloma cell lines against the NCATS MIPE library collection: KMS28BM_JCRB cell viability assay (AID 1919874); also: nearly all actives have a fitted effect of over 35% in size; also: potency is read from the fitted curve at half-maximal effect
Summary of the method: as §1

[10] = Quantitative High-Throughput drug screen in 47 multiple myeloma cell lines against the NCATS MIPE library collection: OCIMY7_PLB cell viability assay (AID 1918987); also: nearly all actives have a fitted effect of over 65% in size; also: potency is read from the fitted curve at half-maximal effect
Summary of the method: as §1

[11] = Quantitative High-Throughput drug screen in 47 multiple myeloma cell lines against the NCATS MIPE library collection: SKMM1_PLB cell viability assay (AID 1919863); conditions: SKMM1 myeloma viability, CellTiter-Glo ATP, 48 h; viability: stronger effect = lower value; also: nearly all actives have a fitted effect of over 35% in size; also: potency is read from the fitted curve at half-maximal effect
Summary of the method: as §1

[12] = Quantitative High-Throughput drug screen in 47 multiple myeloma cell lines against the NCATS MIPE library collection: XG6_PLB cell viability assay (AID 1919865); also: nearly all actives have a fitted effect of over 40% in size; also: potency is read from the fitted curve at half-maximal effect
Summary of the method: as §1

[13] = Quantitative High-Throughput drug screen in 47 multiple myeloma cell lines against the NCATS MIPE library collection: PCM6_Riken cell viability assay (AID 1919870); also: nearly all actives have a fitted effect of over 30% in size; also: potency is read from the fitted curve at half-maximal effect
Summary of the method: as §1

[14] = Quantitative High-Throughput drug screen in 47 multiple myeloma cell lines against the NCATS MIPE library collection: OPM2_DSMZ cell viability assay (AID 1919872); also: nearly all actives have a fitted effect of over 30% in size; also: potency is read from the fitted curve at half-maximal effect
Summary of the method: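 We plated 500 myeloma cells per well, pinned in MIPE 4.0 compounds, and incubated for 48 hours at 37C. ATP was then quantified with CellTiter-Glo, with DMSO and media-only wells defining 100% and 0%.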

[15] = qHTS drug screen for cell cycle checkpoint inhibitors in PARPi-resistant BRCA-mutant ovarian cancer cell lines. (AID 1963452; calls by dose curve; also: potency is read from the fitted curve at half-maximal effect); conditions: PEO1/OlaR viability, CellTiter-Glo luminescence, 96 h; for Z-AUC: stronger effect = lower value
Summary of the method: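 PEO1, PEO4 and PEO1/OlaR ovarian cancer cells, 600 per well, exposed 96 h at 37C to a dilution series. Viability read by CellTiter-Glo luminescence, normalized to DMSO and empty wells; activity summarized as Z-AUC.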

[16] = Quantitative High-Throughput drug screen in 47 multiple myeloma cell lines against the NCATS MIPE library collection: U266_ATCC cell viability assay (AID 1919864); also: nearly all actives have a fitted effect of over 35% in size; also: potency is read from the fitted curve at half-maximal effect
Summary of the method: as §1

[17] = Quantitative High-Throughput drug screen in 47 multiple myeloma cell lines against the NCATS MIPE library collection: VP6_DJ cell viability assay (AID 1919867)
Summary of the method: as §1

[18] = Quantitative High-Throughput drug screen in 47 multiple myeloma cell lines against the NCATS MIPE library collection: UTMC2_PLB cell viability assay (AID 1919868); conditions: CellTiter-Glo ATP luminescence, 48 h; viability (% of DMSO control): at 45.8 µM (top of the series) unless noted; also: nearly all actives have a fitted effect of over 55% in size; also: potency is read from the fitted curve at half-maximal effect
Summary of the method: as §1

[19] = qHTS for identification of novel therapeutic agents for treatment of microphthalmiaassociated transcription factor (MiT) renal cell carcinoma (RCC) (AID 1963991); conditions: CellTiter-Glo, 48 h, stronger effect = lower value;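 also: curves scaled with 100% = DMSO viability and 0% = empty wells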
Summary of the method: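 UOK109/UOK124/UOK145 (TFE3 fusions, three partners); 500 cells/well; MIPE v4.0, 1912 cpds, 11 conc.; 48 h, 37 C; CellTiter-Glo, 15 min RT; lum. Norm.: DMSO 100%, empty 0%.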

[20] = qHTS profiling for inhibitors of Plasmodium falciparum proliferation (AID 504749);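 also: 0% = DMSO vehicle and full inhibition = artemisinin control; nearly all actives have a fitted effect of over 60% in size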; conditions: P. falciparum in erythrocytes, SYBR Green DNA, 72 h, at 28.7 µM (top of the series)
Summary of the method: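 Parasite proliferation within erythrocytes, 72 h exposure. Endpoint: SYBR Green I fluorescence after overnight lysis at room temperature. Controls: 0.29 uM artemisinin, DMSO.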

[21] = measured here: PEO1 parental Z-AUC
[22] = TFE3-RCC UOK109 viability, measured here: UOK109 Z-AUC
[23] = TFE3-RCC viability, measured here: UOK124 Z-AUC
[24] = TFE3-RCC viability, measured here: UOK145 Z-AUC

CC(=O)OCCN1C(=O)c2c(C)nc3ccc(S(=O)(=O)N4CCOCC4)cc3c2C1=O
inactive: Potency [1] | Potency [2] | Potency [3] | Potency [4] | Potency [5] | Potency [6] | Potency [7] | Potency [8] | Potency [9]

c1ccc2c(CCNc3ccc(Nc4ccncc4)cc3)c[nH]c2c1
inactive: Potency [14]
active: Potency [1] 4.69 µM | Potency [10] 8.33 µM | Potency [3] 20.9 µM | Potency [4] 18.7 µM | Potency [11] 29.6 µM | Potency [12] 23.5 µM | Potency [5] 20.9 µM | Potency [6] 16.6 µM | Potency [13] 20.9 µM | Potency [7] 20.9 µM | Potency [8] 14.8 µM | Potency [9] 11.8 µM | Potency [15] 1.23 µM
-1.4: Z-AUC [15, 21]
-1.17: Z-AUC ([15]; measured here: PEO4 Z-AUC)

Nc1nc(NCCNc2ncc(-n3ccnc3)c(-c3ccc(Cl)cc3Cl)n2)ccc1[N+](=O)[O-]
0.907: Z-AUC [15, 21]
0.221: Z-AUC ([15]; measured here: PEO4 Z-AUC)
active: Potency [1] 5.26 µM | Potency [10] 5.26 µM | Potency [3] 18.7 µM | Potency [4] 5.26 µM | Potency [12] 2.35 µM | Potency [5] 6.62 µM | Potency [17] 7.43 µM | Potency [6] 3.72 µM | Potency [13] 2.35 µM
inactive: Potency [16] | Z-AUC [15] 0.218

CC(C)(C)c1cc(NC(=O)Nc2ccc(-c3cn4c(n3)sc3cc(OCCN5CCOCC5)ccc34)cc2)no1
0.987: Z-AUC ([15]; measured here: PEO4 Z-AUC)
0.804: Z-AUC [15, 21]
inactive: Potency [1] | Potency [10] | Potency [13] | Potency [9] | Z-AUC [15] 1.23
active: Potency [3] 9.35 µM | Potency [6] 0.148 µM | Potency [14] 5.26 µM

CNc1nccc(-c2cccnc2Oc2cc(C(=O)Nc3cccc(C(F)(F)F)c3)ccc2C)n1
0.0306: Z-AUC ([15]; measured here: PEO4 Z-AUC)
inactive: Z-AUC [15] 0.523
active: Potency [1] 14.8 µM | Potency [2] 14.8 µM | Potency [10] 1.66 µM | Potency [4] 13.2 µM | Potency [11] 18.7 µM | Potency [16] 16.6 µM | Potency [5] 2.35 µM | Potency [17] 5.26 µM | Potency [18] 14.8 µM | Potency [6] 6.62 µM | Potency [13] 4.18 µM | Potency [8] 18.7 µM | Potency [9] 23.5 µM
-0.637: Z-AUC [15, 21]

COc1ccc(OC)c(-c2nnc3ccc(-c4ccc(OC)c(O[C@@H]5CCOC5)c4)nn23)c1
active: Potency [1] 10.5 µM | Potency [3] 16.6 µM | Potency [11] 18.7 µM | Potency [16] 7.43 µM | Potency [5] 7.43 µM | Potency [17] 6.62 µM | Potency [18] 9.35 µM | Potency [6] 8.33 µM | Potency [13] 7.43 µM | Potency [7] 18.7 µM | Potency [14] 23.5 µM | Potency [8] 6.62 µM | Potency [9] 7.43 µM
-1.98: Z-AUC ([15]; measured here: PEO4 Z-AUC)
inactive: Z-AUC [15] -1.33
-1.59: Z-AUC [15, 21]

CCCNC(=O)Nc1ccc(Oc2ncnc3cc(OC)c(OC)cc23)cc1Cl
-0.53: Z-AUC ([15]; measured here: PEO4 Z-AUC)
active: Potency [7] 0.935 µM
0.0793: z-score [19, 22]
-0.00236: Z-AUC [15, 21]
inactive: Potency [1] | Potency [2] | Potency [4] | viability [11] 116% | Potency [12] | Potency [5] | Potency [18] | Potency [6] | Potency [13] | Potency [14] | Z-AUC [15] -0.498
-0.496: z-score [19, 24]
-1.33: z-score [19, 23]

O=C(O)CO.[NH2-].[NH2-].[Pt+2]
1.18: z-score [19, 24]
1.56: z-score [19, 23]
inactive: Potency [1] | Potency [2] | Potency [4] | Potency [5] | Potency [6] | Potency [13] | Potency [7] | Potency [14] | Potency [8] | Potency [9] | activity, negative = inhibition ([20]; parasite line A) 12% | activity, negative = inhibition ([20]; parasite line B) 15.6%
0.642: z-score [19, 22]

COc1cc(C)c(Sc2cnc(NC(=O)c3ccc(CNC(C)C(C)C)cc3)s2)cc1C(=O)N1CCN(C(C)=O)CC1 (stereo not given)
inactive: Z-AUC [15] -0.385
-0.662: Z-AUC [15, 21]
active: Potency [1] 9.35 µM | Potency [10] 10.5 µM | Potency [3] 5.26 µM | Potency [4] 18.7 µM | Potency [11] 18.7 µM | Potency [16] 23.5 µM | Potency [12] 16.6 µM | Potency [5] 18.7 µM | Potency [17] 7.43 µM | Potency [18] 4.18 µM | Potency [6] 13.2 µM | Potency [13] 23.5 µM | Potency [7] 14.8 µM | Potency [14] 20.9 µM | Potency [8] 8.33 µM | Potency [9] 13.2 µM
-0.689: Z-AUC ([15]; measured here: PEO4 Z-AUC)

CN1CCN(c2cc(C(=O)Nc3ccc4c(c3)-c3c(c(C(N)=O)nn3-c3ccc(F)cc3)CC4)c(Cl)cn2)CC1
active: Potency [1] 4.18 µM | Potency [10] 0.187 µM | Potency [3] 2.96 µM | Potency [11] 26.4 µM | Potency [16] 2.96 µM | Potency [5] 3.32 µM | Potency [17] 2.96 µM | Potency [18] 2.09 µM | Potency [6] 1.48 µM | Potency [7] 23.5 µM | Potency [14] 26.4 µM | Potency [8] 8.33 µM | Potency [9] 8.33 µM
-0.0103: Z-AUC ([15]; measured here: PEO4 Z-AUC)
inactive: Z-AUC [15] 0.539
0.439: Z-AUC [15, 21]

O=C1CCC[C@@H]2[C@H]3CCC[N+]4([O-])CCC[C@@H](CN12)[C@@H]34 (stereo not given in full)
inactive: Potency [1] | Potency [2] | Potency [4] | Potency [5] | Potency [6] | Potency [13]
active: Potency [17] 6.62 µM
0.308: z-score [19, 22]
0.251: z-score [19, 23]
0.512: z-score [19, 24]

CC(=O)Nc1nc(C)c(-c2ccc(Cl)c(S(=O)(=O)NCCO)c2)s1
inactive: Z-AUC [15] -1.67
-0.921: Z-AUC [15, 21]
-1.08: Z-AUC ([15]; measured here: PEO4 Z-AUC)
active: Potency [1] 1.18 µM | Potency [10] 0.105 µM | Potency [3] 9.35 µM | Potency [4] 2.96 µM | Potency [16] 6.62 µM | Potency [12] 2.09 µM | Potency [5] 1.66 µM | Potency [17] 2.64 µM | Potency [18] 0.526 µM | Potency [6] 4.69 µM | Potency [13] 4.69 µM | Potency [7] 16.6 µM | Potency [14] 14.8 µM | Potency [8] 5.26 µM | Potency [9] 18.7 µM
